# Columns and labels:
# Assay in all cases: PBM binding z-score (relative to random genomic background probes); higher = stronger binding; sequences stand for … in GC…GCGATTGACAGCGTAGAATGAAGG
# [1] = system: RARb homodimer (NR concentration 270 nM)
# Method in brief: (§1)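 For binding z-scores, the reference was random background probes on custom Agilent 4×180K protein-binding microarrays. These arrays were incubated 1 h with ligand-free nuclear receptor dimers in PBS pH 7.4, 2% milk, 0.02% Triton X-100, 1 mM DTT, 0.2 mg/mL BSA and 0.4 mg/ml salmon testes DNA. Fluorescence was scanned after antibody detection of each partner (one per run) and regression-normalized.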
# [2] = system: RARg:RXRa (NR concentration 270 nM, RXRa partner concentration 90 nM)
# Method in brief: as §1
# [3] = system: RARg homodimer (NR concentration 270 nM)
# Method in brief: as §1
# [4] = system: RXRa DBDmut IVT, anti-RXR (DBD mutation: RXRa K156A/R161A, NR concentration 90 nM)
# Method in brief: as §1
# [5] = system: RXRa homodimer (NR concentration 180 nM)
# Method in brief: as §1
# [6] = system: THRa:RXRa (NR concentration 90 nM, RXRa partner concentration 90 nM)
# Method in brief: as §1
# [7] = system: THRa homodimer (NR concentration 90 nM)
# Method in brief: as §1
# [8] = system: VDR homodimer (NR concentration 270 nM)
# Method in brief: as §1
Sequence,PBM binding z-score [1],PBM binding z-score [2],PBM binding z-score [3],PBM binding z-score [4],PBM binding z-score [5],PBM binding z-score [6],PBM binding z-score [7],PBM binding z-score [8]
CCTCGGAGGACAGAAGGTCAGAGCTGTCCGCTTT,3.43,3.39,2.55,0.0371,1.89,2.22,-0.0461,-0.131
GCATATAGTTAATACAAGGTGAAAGTCCGATTGT,0.847,0.222,0.365,0.966,0.312,2.89,1.18,-0.0676
TCTTGTAGATCAGCAGGTTTAGAAAGCTGGCCAA,-0.607,-0.508,-0.884,0.412,-0.374,-0.307,-0.755,-0.457
TCTAGTTGGTCACGGAGGTCGCACACGACGGGTA,2.48,2.11,2.3,0.614,2.16,1.91,0.625,1.18
TCTAGTTGGTCACGGAGGTCACACAGGACGGGTA,4.25,4.69,4.9,0.898,4.86,3.75,2.62,3.06
ACAGACTGGTGATGAAGGTAACTCAGGCTATCAT,-0.356,-0.329,0.0364,-0.417,-0.393,0.478,-0.264,-0.921
ATATGTAGGTTAGGTGGGGTCATTCAGACTAGGC,3.74,4.1,3.02,2.19,5.54,5.05,3.72,6.4
TCATTTAGGTAAAAGGTGAAAGTCGGTGTGGTAA,1.9,1.81,1.04,1.68,2.47,2.14,0.844,0.375
CTGACTGGGGCAAGGTTACCATAACGCACAGCCA,1.54,1.43,1.43,0.0299,1.28,1.52,0.417,0.129
AGAATGAGGTTACCAAAGATCAGGGATACGCTTG,1.07,2.08,1.72,1.22,2.54,2.8,1.06,0.23
TGTCAAAGTTCAAAGGTAAAGTAAGTATCCACAC,3.74,6.33,6.06,4.16,7,3.08,-0.134,3.53
CAAACTAGGTTACGAAAGGTCAAAGTCGAATGAC,5,6.3,5.88,1.6,6.62,4.48,1.51,2.58
TCTTGTAGATCAAAGATTAAGAAAGCCGAAGCCT,-1.12,0.0193,-0.33,0.517,0.241,-0.201,-0.962,-0.417
CCTACTGGGCCAAAAAGGTCTTTGATGCCGATAA,0.452,-0.217,-0.013,-0.428,-0.121,-0.113,-0.671,-0.382
TCTAATAGTTGATTAGGGCAACCGAAACAGCGGA,0.599,0.338,0.66,0.755,0.708,0.551,-0.0484,-0.0344
GCGACTGGGCCAAAGCAGGTTACCATAAGGTTGG,0.333,-0.0916,-0.132,-0.818,-0.0243,1.82,-0.598,-0.503
TGAATGAGGTTAAAGACCAGGGAACGTGGCGTCG,0.539,1.91,0.92,0.895,2.95,2.14,0.297,0.179
AATTACGGGTCAACGAGGTTATAGCACGCGTATA,3.63,5.71,4.88,2.47,6.2,4.18,1.16,4.13
CCGACTGGGGCAGAAAGGTTACGATACCATCCGG,2.38,1.96,1.37,-0.562,2.09,1.15,-0.229,-0.0227
TAGCCTAGGTCGTTGGGCCAGTATAGTACGCATC,0.513,0.529,0.698,0.311,0.61,0.621,0.0467,0.0773
TATACAGGGTCAAAGGCCAGAGGACGAATGTCGA,3.52,5.92,5.44,2.95,7.17,3.5,0.968,2.9
TAGCCTAGGTCATGAGGGCCAGTATAGTGTCGGC,3.01,4.06,4.57,0.234,3.23,3.04,0.958,0.404
CGTCCAAGGTCAATGCCAGGTCAGTGAAAGCATT,4.92,7.69,6.75,3.86,5.27,4.71,3.6,3.03
CCAGACAGGGGAAAGGTAACTCAGTCTGGTACGC,0.183,0.177,-0.0948,-0.138,0.529,0.146,0.0595,-0.41
CAAACTAGGTCAAGAGGTCAAAGCCCGCTTCCCG,5.64,8.19,7.34,2.92,7.83,4.46,2.47,3.87
GATACAGGGTCAGCTAGAGGCGAGAGTATGGAAA,2.7,5.04,4.34,1.57,4.51,2.79,0.319,0.871
CAAACTGGGTCACGAAAGGTCAAAGTCGAATGAC,5.73,7.84,8.05,2.44,8.52,5.02,1.75,3.72
ATACCAAGGTGATCGTGAGCTCGTTGATACTAAC,0.153,-0.0277,0.19,-0.225,0.139,0.678,0.422,-0.219

# Source: the supplement of paper PMC6555819
